As a reminder, the inhibition is the change of the read-out against control, counted positive when it falls.

Experimental findings from PubChem BioAssay are described below.

Assay [1] is described as follows: yeast TOR pathway RPL19A-GFP modulators, primary screen, cell-based, S. cerevisiae, multiplex flow cytometry (AID 1862; in the data active = percent of DMSO control GFP below about 86%;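 also: lower values mimic rapamycin by blocking the RPL19A rise seen in DMSO cells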). Particulars: S. cerevisiae RPL19A-GFP strain, flow cytometry fluorescence, 3 h; at 10 µM; stronger effect = lower value. On the technique in general: In flow cytometry, cells or beads pass a laser one at a time.
Assay [2] is described as follows: modulators of MEP2-GFP levels in yeast, primary screen, S. cerevisiae, multiplex flow cytometry (AID 1867;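 active = GFP response, as percent of the DMSO control, above the screen-wide mean plus 3 SD, about 139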;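 also: median GFP channel fluorescence of barcode-gated MEP2-GFP cells measured by flow cytometry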). Particulars: S. cerevisiae MEP2-GFP strain, 3 h, at 10 µM, stronger effect = higher value, 100% means same as DMSO wells.
Assay [3] in a line: modulators of CIT2-GFP expression in yeast, primary screen, S. cerevisiae, GFP fusion, multiplex flow cytometry (AID 1870;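 active = percent response above a set limit, the screen-wide mean plus 3 SD, cut at about 130% in these data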;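 also: barcoded CIT2-GFP strain pooled with four other GFP strains with rapamycin as positive control; median GFP fluorescence per well over plate mean of DMSO wells so 100% = DMSO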). Particulars: 3 h, at 10 µM, stronger effect = higher value.
The nature of assay [4]: modulators of LAP4-GFP expression in yeast, primary screen, S. cerevisiae, multiplex flow cytometry (AID 1873;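 active = GFP signal, as percent of the solvent control, above the screen mean plus 3 SD, about 149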). The following applies: 3 h, at 10 µM, stronger effect = higher value.
Assay [5] can be described thus: modulators of AGP1-GFP expression in yeast TOR pathway, primary screen, cell-based, multiplex flow cytometry, S. cerevisiae (AID 1887;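 active = GFP signal above the screen-wide mean plus 3 SD, that is over about 124.5% of the solvent control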;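 also: AGP1-GFP fusion strain of S. cerevisiae within a five-strain barcoded multiplex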). Particulars: 3 h, at 10 µM, stronger effect = higher value.
Assay [6] in a line: inhibitors of CD8+ T cell-vesicle binding, pilot screen, LFA-1/ICAM-1 modulator project, MLPCN validation set, flow cytometry (AID 2523;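 active = response below a set limit, under 55% cells CD8-positive and vesicle-bound, and CD8 cells' 90th-percentile brightness under 279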;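 as to vesicle binding response: mean PE anti-B7-1 fluorescence of CD8+ cells relative to row control; 100% = QL9-loaded vesicles with DMSO vehicle in the same plate row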). The following applies: 2C mouse CD8+ T cells, at 7 µM, stronger effect = lower value; double positive events: measured here: CD8+/vesicle+ event percentage.
Assay [7] has as its target Integrin beta-1 (Homo sapiens) + Integrin alpha-4 (Homo sapiens) (UniProt P13612+P05556). Description: inhibition of HUTS-21 binding to VLA-4, pilot screen, VLA-4 allosteric modulator project, U937 cells, HUTS-21 mAb, flow cytometry, validation set (AID 2674;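 active = inhibition above 50%, about 3 SD of the validation set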;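 also: antibody binding induced by the VLA-4 ligand LDV present at three times its Kd; 0% = LDV ligand with antibody and no compound and 100% = antibody without LDV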). Particulars: HUTS-21 LIBS mAb binding, at 6.7 µM, stronger effect = higher value, binding induced by LDV ligand.
Assay [8] is described as follows: superoxide lowering in aged yeast cells, pilot screen, validation compound set (AID 2706;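 active = superoxide response below 65% of plate, a cut near 3 SD across the whole screen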;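 also: yeast exposed to compound for one week at 30 degrees C before staining; 100% = mean of all compound wells on the same plate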). The following applies: S. cerevisiae aging, superoxide DHE fluorescence; at 10 µM; stronger effect = lower value.
Assay [9] addresses Beta-adrenergic receptor kinase 1 (Homo sapiens) (UniProt P25098). The experiment in a line: GRK2 binders displacing RNA aptamer, biochemical, validation, human GRK2, bead flow cytometry (AID 488806;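 active = aptamer binding inhibition above 30%, about 3 SD of noise from non-fluorescent compounds; inactive = inhibition at or below 30%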). Particulars: bead-bound GRK2, FAM-aptamer displacement, at 10 µM, stronger effect = higher value.
The target in assay [10] is Beta-2 adrenergic receptor (Homo sapiens) (UniProt P07550). Description: beta2AR agonists driving receptor internalization, pilot screen, cell-based, FAP fluorogen, flow cytometry, validation set (AID 504459).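 Also: agonist-driven loss of surface beta2AR via internalization measured by FAP dye flow cytometry.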 Particulars: Am2.2-beta2AR cells, FAP surface receptor flow cytometry; at 10 µM; stronger effect = higher value.
Sequence of Beta-2 adrenergic receptor (Homo sapiens) (P07550 whole entry, looked up): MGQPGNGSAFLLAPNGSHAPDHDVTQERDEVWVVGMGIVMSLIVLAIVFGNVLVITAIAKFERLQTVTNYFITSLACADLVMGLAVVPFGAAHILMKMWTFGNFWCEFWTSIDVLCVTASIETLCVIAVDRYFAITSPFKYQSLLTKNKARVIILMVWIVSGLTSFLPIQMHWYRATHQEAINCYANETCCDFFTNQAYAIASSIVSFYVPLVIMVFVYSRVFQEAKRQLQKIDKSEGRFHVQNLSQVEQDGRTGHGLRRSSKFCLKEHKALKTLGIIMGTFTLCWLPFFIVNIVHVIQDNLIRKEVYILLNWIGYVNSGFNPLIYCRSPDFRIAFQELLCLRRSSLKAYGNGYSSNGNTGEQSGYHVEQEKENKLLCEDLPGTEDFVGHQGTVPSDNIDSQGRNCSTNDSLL
The target in assay [11] is AP-2 complex subunit beta (Homo sapiens) (UniProt P63010). The experiment in a line: inhibitors of arrestin peptide binding to AP2, pilot screen, biochemical, validation set, GST-AP2 beads, flow cytometry (AID 504541;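 active = inhibition above 54%, about 3 SD of non-fluorescent compounds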;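 also: AP2 carries R879A mutation and is captured from E. coli lysate; bead-bound FITC arrestin peptide fluorescence measuring arrestin peptide binding to AP2; 0% = DMSO wells and 100% = excess unlabeled arrestin peptide control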). Particulars: FITC arrestin peptide, at 10 µM, stronger effect = higher value, AP2 beta2 appendage fragment, R879A mutant.
Sequence of AP-2 complex subunit beta (Homo sapiens) (P63010 whole entry, looked up, the tested form may be a part, one chain of several): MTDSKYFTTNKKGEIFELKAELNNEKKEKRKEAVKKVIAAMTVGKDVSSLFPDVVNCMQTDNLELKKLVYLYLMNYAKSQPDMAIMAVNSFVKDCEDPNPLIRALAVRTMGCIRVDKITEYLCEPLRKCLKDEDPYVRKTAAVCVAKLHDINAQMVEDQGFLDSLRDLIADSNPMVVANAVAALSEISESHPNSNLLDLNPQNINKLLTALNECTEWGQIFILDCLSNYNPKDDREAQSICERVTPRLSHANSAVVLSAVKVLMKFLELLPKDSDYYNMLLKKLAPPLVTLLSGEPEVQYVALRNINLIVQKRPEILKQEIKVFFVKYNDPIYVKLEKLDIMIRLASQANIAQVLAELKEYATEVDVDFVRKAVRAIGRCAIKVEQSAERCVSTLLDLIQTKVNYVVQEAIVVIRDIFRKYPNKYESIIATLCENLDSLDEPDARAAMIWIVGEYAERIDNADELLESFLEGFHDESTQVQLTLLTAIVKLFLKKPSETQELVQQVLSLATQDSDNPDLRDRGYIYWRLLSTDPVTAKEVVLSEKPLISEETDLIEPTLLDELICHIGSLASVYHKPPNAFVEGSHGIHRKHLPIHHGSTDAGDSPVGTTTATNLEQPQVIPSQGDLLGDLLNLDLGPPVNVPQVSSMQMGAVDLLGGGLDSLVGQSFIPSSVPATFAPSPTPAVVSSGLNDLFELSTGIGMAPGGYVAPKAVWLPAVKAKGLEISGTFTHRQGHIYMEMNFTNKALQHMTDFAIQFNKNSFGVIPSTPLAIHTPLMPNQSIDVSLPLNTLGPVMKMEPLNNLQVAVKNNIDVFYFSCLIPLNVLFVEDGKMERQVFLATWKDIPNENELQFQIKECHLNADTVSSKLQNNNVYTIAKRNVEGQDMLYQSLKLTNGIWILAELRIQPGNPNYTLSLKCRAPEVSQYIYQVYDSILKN
Assay [12] is described as follows: yeast V-ATPase proton transport modulators, S. cerevisiae, pHLuorin, HTS validation (AID 504600; in the data active = response above about 15%;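 also: plate controls were DMSO for no effect and reference compound for full effect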). The following applies: S. cerevisiae pHLuorin cytosolic pH, at 10 µM, stronger effect = higher value.
Assay [13] concerns anti-desmoglein-3 scFv antibody binding to human DSG3. The experiment in a line: inhibitors of anti-DSG3 scFv binding to DSG3, pilot screen, biochemical, validation compound set, bead-based, flow cytometry (AID 588368;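 active = binding below the plate cutoff, the plate median minus 3 SD, with a reading above zero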;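 also: signal is the median channel fluorescence of bead-bound GFP antibody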). Particulars: Protein G beads, DSG3-Fc, scFv-GFP binding, at 10 µM, stronger effect = lower value.
Assay [14] is described as follows: inhibitors of fungal efflux pumps CDR1, CDR2, MDR1, pilot screen, validation compound set, multiplex, phenotypic (AID 588506;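 active = efflux inhibition above 0.42, the validation set average plus 4 SD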;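 also: Nile Red retained in cells so higher fluorescence means more efflux inhibition; 0 = negative control wells and 1 = enniatin B 25 µM full block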). The following applies: S. cerevisiae pump-expressing triplex, Nile Red efflux flow cytometry; at 10 µM; stronger effect = higher value; the pumps come from Candida albicans.
Assay [15] has as its target ATP-binding cassette sub-family B member 6 (Homo sapiens) (UniProt Q9NP58). The experiment in a line: ABCB6 transporter inhibitors, pilot screen, K562-ABCB6 cells, flow cytometry, validation set (AID 588550;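 active = inhibition above the screen-wide mean plus 3 SD, about 51%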;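 also: 0% = DMSO wells and 100% = benzethonium chloride 70 µM positive control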). The following applies: K562-ABCB6 porphyrin accumulation, 1 h, at 10 µM, stronger effect = higher value.
The nature of assay [16]: promoters of myeloid differentiation in arrested cells, primary screen, cell-based, GFP/MAC1 double positive, flow cytometry, validation set (AID 588685;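 active = differentiation response of at least 50%, scaled between solvent and reference control, from cells with both markers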;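 also: compound exposure lasts four days before antibody staining and flow analysis; 0% = DMSO wells and 100% = 5 µM fulvestrant positive control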). The following applies: ER-HoxA9 marrow cells, stronger effect = higher value, normalized: vehicle 0, fulvestrant 100.

Records with an inconclusive call do not appear. Active and inactive are the calls of the source.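 The calls were made as follows, unless noted: active = percent response above 42, roughly 3 SD of non-fluorescent test compounds; inactive = the rest.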

Sequence of Integrin beta-1 (Homo sapiens) + Integrin alpha-4 (Homo sapiens) (P05556 whole entry, looked up): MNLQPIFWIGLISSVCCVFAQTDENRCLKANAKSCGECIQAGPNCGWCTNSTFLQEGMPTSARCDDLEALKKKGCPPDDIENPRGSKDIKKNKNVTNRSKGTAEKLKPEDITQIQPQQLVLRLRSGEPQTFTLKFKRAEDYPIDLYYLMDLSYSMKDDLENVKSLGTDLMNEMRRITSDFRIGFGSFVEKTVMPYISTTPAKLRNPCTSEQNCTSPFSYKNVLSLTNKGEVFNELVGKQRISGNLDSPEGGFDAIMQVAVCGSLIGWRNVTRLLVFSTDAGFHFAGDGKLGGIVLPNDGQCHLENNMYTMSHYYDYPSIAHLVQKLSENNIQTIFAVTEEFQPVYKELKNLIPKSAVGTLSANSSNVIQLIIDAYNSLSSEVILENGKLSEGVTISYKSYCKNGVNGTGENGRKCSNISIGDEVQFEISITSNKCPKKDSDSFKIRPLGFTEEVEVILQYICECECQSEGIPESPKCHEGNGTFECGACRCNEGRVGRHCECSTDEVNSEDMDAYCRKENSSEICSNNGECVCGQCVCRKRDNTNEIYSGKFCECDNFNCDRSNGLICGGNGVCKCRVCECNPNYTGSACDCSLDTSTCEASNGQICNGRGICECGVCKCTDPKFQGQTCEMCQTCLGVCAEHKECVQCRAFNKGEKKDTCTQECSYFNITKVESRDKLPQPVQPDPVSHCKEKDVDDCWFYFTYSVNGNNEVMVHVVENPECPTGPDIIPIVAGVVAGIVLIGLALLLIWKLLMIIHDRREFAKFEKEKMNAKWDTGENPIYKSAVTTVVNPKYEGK
Sequence of Integrin beta-1 (Homo sapiens) + Integrin alpha-4 (Homo sapiens) (P13612 whole entry, looked up): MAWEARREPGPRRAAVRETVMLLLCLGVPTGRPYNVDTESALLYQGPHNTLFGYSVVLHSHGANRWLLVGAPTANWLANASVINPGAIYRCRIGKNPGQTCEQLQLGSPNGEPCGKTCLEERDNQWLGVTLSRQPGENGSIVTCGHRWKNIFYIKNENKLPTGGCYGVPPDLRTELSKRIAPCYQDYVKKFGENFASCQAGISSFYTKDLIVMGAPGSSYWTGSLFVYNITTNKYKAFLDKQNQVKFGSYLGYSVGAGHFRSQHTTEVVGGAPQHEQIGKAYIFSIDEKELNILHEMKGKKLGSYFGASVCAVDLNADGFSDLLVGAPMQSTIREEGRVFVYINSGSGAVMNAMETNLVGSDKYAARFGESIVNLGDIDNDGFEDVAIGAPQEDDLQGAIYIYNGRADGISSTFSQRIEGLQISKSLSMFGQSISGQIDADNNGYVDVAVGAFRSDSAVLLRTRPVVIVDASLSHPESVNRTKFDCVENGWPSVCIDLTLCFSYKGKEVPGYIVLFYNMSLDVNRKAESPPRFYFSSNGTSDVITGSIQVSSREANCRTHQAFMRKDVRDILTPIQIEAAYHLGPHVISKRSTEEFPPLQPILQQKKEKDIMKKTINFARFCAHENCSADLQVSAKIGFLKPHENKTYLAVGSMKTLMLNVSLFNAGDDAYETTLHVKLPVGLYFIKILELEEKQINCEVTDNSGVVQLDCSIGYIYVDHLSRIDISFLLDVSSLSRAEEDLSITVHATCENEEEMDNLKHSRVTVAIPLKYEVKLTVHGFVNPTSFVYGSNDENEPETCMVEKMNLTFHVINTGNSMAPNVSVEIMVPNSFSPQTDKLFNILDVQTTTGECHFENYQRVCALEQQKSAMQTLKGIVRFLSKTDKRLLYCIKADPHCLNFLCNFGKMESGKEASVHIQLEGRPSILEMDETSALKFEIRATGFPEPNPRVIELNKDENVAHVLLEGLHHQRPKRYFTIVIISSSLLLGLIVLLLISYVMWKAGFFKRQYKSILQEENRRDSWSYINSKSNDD
Sequence of ATP-binding cassette sub-family B member 6 (Homo sapiens) (Q9NP58 whole entry, looked up): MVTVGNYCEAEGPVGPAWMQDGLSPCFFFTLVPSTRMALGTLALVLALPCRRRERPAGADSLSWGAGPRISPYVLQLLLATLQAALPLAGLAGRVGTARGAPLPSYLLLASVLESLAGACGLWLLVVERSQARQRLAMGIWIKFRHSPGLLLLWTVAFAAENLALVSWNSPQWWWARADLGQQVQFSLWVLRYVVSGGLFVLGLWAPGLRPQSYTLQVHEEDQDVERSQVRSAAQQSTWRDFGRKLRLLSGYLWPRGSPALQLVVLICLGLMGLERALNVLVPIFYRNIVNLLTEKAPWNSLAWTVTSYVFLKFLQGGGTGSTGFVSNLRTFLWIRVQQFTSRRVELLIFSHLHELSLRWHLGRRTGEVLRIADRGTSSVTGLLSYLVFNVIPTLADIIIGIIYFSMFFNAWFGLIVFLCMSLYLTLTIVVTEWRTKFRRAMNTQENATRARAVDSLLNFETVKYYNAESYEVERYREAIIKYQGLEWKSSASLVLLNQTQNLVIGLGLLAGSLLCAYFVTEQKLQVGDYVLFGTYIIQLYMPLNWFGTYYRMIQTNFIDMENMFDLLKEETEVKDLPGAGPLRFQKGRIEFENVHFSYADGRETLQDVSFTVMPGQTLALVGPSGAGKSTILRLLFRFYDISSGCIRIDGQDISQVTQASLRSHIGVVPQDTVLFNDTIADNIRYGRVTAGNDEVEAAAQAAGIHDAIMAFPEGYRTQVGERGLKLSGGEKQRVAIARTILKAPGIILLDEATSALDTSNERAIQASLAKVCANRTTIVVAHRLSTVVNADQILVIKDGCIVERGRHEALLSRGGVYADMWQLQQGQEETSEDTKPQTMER
Sequence of Beta-adrenergic receptor kinase 1 (Homo sapiens) (P25098 whole entry, looked up): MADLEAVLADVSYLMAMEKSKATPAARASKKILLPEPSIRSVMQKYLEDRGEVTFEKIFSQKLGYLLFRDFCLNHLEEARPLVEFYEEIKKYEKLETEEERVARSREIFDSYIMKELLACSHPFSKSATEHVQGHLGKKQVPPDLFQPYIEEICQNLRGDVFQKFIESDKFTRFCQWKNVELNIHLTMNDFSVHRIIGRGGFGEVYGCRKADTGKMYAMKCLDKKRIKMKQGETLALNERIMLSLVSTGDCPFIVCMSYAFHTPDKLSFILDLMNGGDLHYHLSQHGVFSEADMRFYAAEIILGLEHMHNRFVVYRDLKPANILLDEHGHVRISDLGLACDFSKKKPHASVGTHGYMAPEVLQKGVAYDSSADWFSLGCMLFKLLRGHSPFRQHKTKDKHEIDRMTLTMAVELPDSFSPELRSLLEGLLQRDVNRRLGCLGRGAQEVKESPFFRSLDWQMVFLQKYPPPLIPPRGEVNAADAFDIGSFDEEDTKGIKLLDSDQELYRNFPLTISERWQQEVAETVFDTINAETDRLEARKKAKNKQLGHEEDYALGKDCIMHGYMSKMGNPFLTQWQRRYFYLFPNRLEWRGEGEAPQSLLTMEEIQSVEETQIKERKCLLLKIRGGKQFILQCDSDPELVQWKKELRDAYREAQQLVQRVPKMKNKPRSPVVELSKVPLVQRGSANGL

On to `CCOc1cc2c3c(c1)C(C)=CC(C)(C)N3C(=O)C2=O`, for which, in assay [1], the percent of DMSO control GFP is 95% (inactive). Also, the GFP response vs DMSO in assay [2] is 111% (inactive); in assay [4], 108% (inactive). Besides, the percent response of DMSO control in assay [3] was 103% (inactive). The GFP response, % of DMSO in assay [5] is 102% (inactive). In assay [6], this molecule returned a double positive events of 43.2%. The vesicle binding response in assay [6] is 11.7% (active). Further, the values for the inhibition in assay [7], in assay [11] and in [15] were 35.1% (inactive), 51.5% (inactive) and 4% (inactive), respectively. Besides, in assay [8], the superoxide response (% of plate) was 108% (inactive). Besides, in [9], the aptamer binding inhibition was 0% (inactive). Further, the response in assay [10] was 23% (inactive); in [12], -5.76% (inactive). Moreover, the binding (% of control) in assay [13] was 101% (inactive). Further, in assay [14], the efflux inhibition (fraction of control) was -0.13 (inactive). In addition, the differentiation response in assay [16] was -0.8% (inactive).
As for `COc1ccc(C(=O)NCc2cccnc2)cc1`, in [1], the percent of DMSO control GFP was 103% (inactive). Moreover, the GFP response vs DMSO in assay [2] was 101% (inactive); in assay [4] it was 85.4% (inactive). For the same molecule, the percent response of DMSO control in assay [3] is 98.6% (inactive). Also, in assay [5], the GFP response, % of DMSO was 94.6% (inactive). This molecule returned a double positive events in assay [6] of 58.3%. The vesicle binding response in assay [6] was 247% (inactive). The inhibition was 11.9% (inactive) in assay [7], -8.5% (inactive) in assay [11] and 6% (inactive) in assay [15]. Moreover, the superoxide response (% of plate) in assay [8] is 105% (inactive). Also, the aptamer binding inhibition in assay [9] was 7% (inactive). Further, the response in [10] was 3.58% (inactive); in assay [12], 1.75% (inactive). In addition, the binding (% of control) in assay [13] is 101% (inactive). The efflux inhibition (fraction of control) in [14] is -0.13 (inactive). Further, the differentiation response in assay [16] was -24.8% (inactive).
Turning to `CCCc1c(OCCCCc2nn[nH]n2)ccc(C(C)=O)c1O`, the percent of DMSO control GFP in assay [1] was 107% (inactive). Moreover, the GFP response vs DMSO in assay [2] is 107% (inactive); in assay [4], 111% (inactive). For the same molecule, in [3], the percent response of DMSO control is 104% (inactive). For the same molecule, in assay [5], the GFP response, % of DMSO was 112% (inactive). The double positive events in [6] amounted to 62.8%. Also, in [6], the vesicle binding response is 197% (inactive). Besides, the inhibition in [7] was -13.2% (inactive); in assay [11], -8.69% (inactive); in assay [15], -13% (inactive). Also, in assay [8], the superoxide response (% of plate) was 115% (inactive). Further, the aptamer binding inhibition in assay [9] is -5% (inactive). Also, the figures for the response in [10] and in assay [12] were 8.37% (inactive) and -6.13% (inactive), respectively. In addition, the binding (% of control) in [13] is 105% (inactive). Also, the efflux inhibition (fraction of control) in [14] was -0.16 (inactive). Also, in [16], the differentiation response was 2.74% (inactive).
In the case of `Cc1ccc(O)c(CCc2ccccc2)n1`, in [1], the percent of DMSO control GFP was 100% (inactive). Further, the figures for the GFP response vs DMSO in [2] and in assay [4] were 109% (inactive) and 90.7% (inactive), respectively. In [3], the percent response of DMSO control is 94.2% (inactive). For the same molecule, the GFP response, % of DMSO in assay [5] is 98.3% (inactive). In assay [6], this molecule had a double positive events of 61.6%. The vesicle binding response in assay [6] is 222% (inactive). Besides, the inhibition was -4.6% (inactive) in [7], 3.07% (inactive) in assay [11] and 19% (inactive) in [15]. For the same molecule, the superoxide response (% of plate) in assay [8] is 106% (inactive). Moreover, the aptamer binding inhibition in assay [9] is 2% (inactive). The response in assay [10] is -1.92% (inactive); in assay [12] it was 0.6% (inactive). Besides, in assay [13], the binding (% of control) is 98.4% (inactive). In assay [14], the efflux inhibition (fraction of control) was -0.04 (inactive). The differentiation response in assay [16] was 6.11% (inactive).
For the molecule `COc1ccc(C(=O)COc2ccc(F)cc2)c(O)c1`, in [1], the percent of DMSO control GFP is 106% (inactive). Further, the GFP response vs DMSO in assay [2] is 98.3% (inactive); in assay [4], 96% (inactive). In addition, the percent response of DMSO control in assay [3] was 106% (inactive). Besides, in assay [5], the GFP response, % of DMSO is 97.6% (inactive). The double positive events in assay [6] came out at 60.6%. In addition, in assay [6], the vesicle binding response was 253% (inactive). Also, the values for the inhibition in assay [7], in assay [11] and in [15] were -7.72% (inactive), 1.75% (inactive) and 1% (inactive), respectively. Besides, the superoxide response (% of plate) in assay [8] is 86.7% (inactive). For the same molecule, the aptamer binding inhibition in assay [9] was 1% (inactive). Besides, the response in [10] is -9.67% (inactive); in [12] it was 2.77% (inactive). Moreover, the binding (% of control) in assay [13] was 94.5% (inactive). In addition, the efflux inhibition (fraction of control) in assay [14] is -0.04 (inactive). Moreover, the differentiation response in assay [16] was 1.22% (inactive).
`COc1ccc(C(=O)NCCC2=CCCCC2)cc1[N+](=O)[O-]`: the percent of DMSO control GFP in assay [1] was 107% (inactive). Moreover, the GFP response vs DMSO in [2] is 104% (inactive); in assay [4], 114% (inactive). Besides, the percent response of DMSO control in [3] was 106% (inactive). For the same molecule, in assay [5], the GFP response, % of DMSO is 106% (inactive). In addition, the double positive events in [6] came to 62.5%. In addition, in assay [6], the vesicle binding response is 194% (inactive). The inhibition in [7] was 12.3% (inactive); in assay [11], 15.5% (inactive); in assay [15] it was 5% (inactive). In assay [8], the superoxide response (% of plate) was 99.5% (inactive). Also, the aptamer binding inhibition in [9] was 1% (inactive). Also, the response in assay [10] is -5.02% (inactive); in assay [12], -2.15% (inactive). The binding (% of control) in [13] is 97.5% (inactive). Also, the efflux inhibition (fraction of control) in [14] is 1.08 (active). The differentiation response in [16] was -3.11% (inactive).
Regarding `COC(=O)C1=C(C)NC(C)=C([N+](=O)[O-])C1c1ccccc1C(F)(F)F` (centres undefined), the percent of DMSO control GFP in assay [1] was 101% (inactive). Moreover, the GFP response vs DMSO in [2] is 110% (inactive); in assay [4], 97% (inactive). Besides, in [3], the percent response of DMSO control is 98.6% (inactive). Further, in assay [5], the GFP response, % of DMSO was 105% (inactive). This molecule also displayed a double positive events in [6] of 58.2%. Further, in assay [6], the vesicle binding response is 160% (inactive). The inhibition in [7] was 9.63% (inactive); in [11], -3.68% (inactive); in assay [15], 4% (inactive). Also, the superoxide response (% of plate) in assay [8] is 102% (inactive). Besides, in assay [9], the aptamer binding inhibition was 0% (inactive). The response is 4.56% (inactive) in [10] and 3.77% (inactive) in assay [12]. In addition, in assay [13], the binding (% of control) was 106% (inactive). The efflux inhibition (fraction of control) in assay [14] is -0.3 (inactive). Besides, the differentiation response in assay [16] was -7.5% (inactive).
